# Data as given in PubChem BioAssay AID1022 (Emory University Molecular Libraries Screening Center, 2008).
# About 3,300 (1.5%) of roughly 220,000 compounds were called active. The entries come from a sample that favours actives as a whole. A number with no mark means an inactive call.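 The calls were made as follows: active = compounds that cut the protein-peptide binding signal by more than 50% relative to plate controls in a single-dose test; inactive = the rest.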
# Target: Induced myeloid leukemia cell differentiation protein Mcl-1 (Homo sapiens) (UniProt Q07820)
# Assay: disruptors of Mcl-1 and Noxa BH3 peptide – biochemical, TR-FRET, 1536-well, primary screen (AID 1022);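 also: His-tagged Mcl-1 with rhodamine Noxa BH3 peptide and terbium anti-His antibody; 0% = Mcl-1 plus Noxa peptide wells and 100% = peptide-only wells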
# Conditions: TR-FRET Mcl-1/Noxa peptide binding, 2 h; at 21.7 µM; active compounds read high
# Induced myeloid leukemia cell differentiation protein Mcl-1 (Homo sapiens), sequence (Q07820 whole entry, looked up): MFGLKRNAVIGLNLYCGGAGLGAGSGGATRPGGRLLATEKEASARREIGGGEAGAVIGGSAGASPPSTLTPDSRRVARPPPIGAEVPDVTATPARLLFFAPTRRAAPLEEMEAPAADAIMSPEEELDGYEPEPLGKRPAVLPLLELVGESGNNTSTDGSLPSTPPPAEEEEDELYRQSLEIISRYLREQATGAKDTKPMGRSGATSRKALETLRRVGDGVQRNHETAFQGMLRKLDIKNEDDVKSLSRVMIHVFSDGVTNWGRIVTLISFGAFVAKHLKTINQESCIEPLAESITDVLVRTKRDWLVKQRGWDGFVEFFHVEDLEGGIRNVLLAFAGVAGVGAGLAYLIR
row,SMILES,inhibition
1,CCOc1ccc(NC(=S)NC(=O)/C=C/c2ccc(OC)cc2)c([N+](=O)[O-])c1,63.1% (active)
2,Cc1ccc(Nc2nnc(SCC(=O)c3cc4ccccc4o3)s2)cc1C,24.3%
3,COc1cccc(N2C(=O)CC(N3CCc4ccccc4C3)C2=O)c1 (centres undefined),-10.9%
4,C=CCn1c2ccccc2c2nnc(SCc3[nH]c(=O)[nH]c3C(=O)CCCCC(=O)OCC)nc21,52.5% (active)
5,CN(CC(=O)NCCc1ccccn1)S(=O)(=O)c1ccc(Cl)cc1,0.36%
6,O=C(NCCc1ccccc1)Oc1ccc(Cl)cc1,7.49%
7,O=C(NCc1ccccn1)c1cc(Br)ccc1Cl,15.5%
8,CCOC(=O)c1sc2nc(CSc3ccccc3)[nH]c(=O)c2c1C,-3.55%
9,C=CCC(Nc1ccccc1)c1cccc(OC)c1OC (centres undefined),5.76%
10,Cc1ccc(-c2ccc(/C=C(\C#N)C(N)=S)o2)c([N+](=O)[O-])c1,58.2% (active)
11,COc1ccc(C)cc1Nc1nc(-c2c(C)[nH]c3ccccc23)cs1,12.8%
12,N/C(=N\S(=O)(=O)c1ccc(Cl)cc1)N1CCOCC1,-2.49%
13,O=C(NCCN1CCOCC1)c1ccc2c(c1)N(Cc1ccc(Cl)cc1)CCS2,16.4%
14,CCn1c(SCC(=O)Nc2sc(C)c(C)c2C#N)nnc1C1CC1,29.1%
15,O=[N+]([O-])c1cccc(-c2nnc3c4ccccc4c4ccccc4n23)c1,20.8%
16,Fc1ccccc1OCCSc1nc2ccccc2o1,60.4% (active)
17,O=C(Cn1cnc2cc([N+](=O)[O-])ccc2c1=O)NC(=O)NCc1ccccc1,53.5% (active)
18,CCOc1ccc(N=C2SC(C(=O)O)CC(=O)N2C)cc1 (centres undefined),16.1%
19,Cc1ccc(CN(C)CC(=O)Nc2cccc([N+](=O)[O-])c2)o1,-9.25%
20,COC(=O)c1cc(N2CCNCC2)nc2ccccc12,-2.31%
21,CC(C)(C)c1cc(C(=O)NN)n(Cc2ccc(Cl)cc2Cl)n1,-5.62%
22,COCCn1c(SCC(=O)c2[nH]c(C)c(C(C)=O)c2C)nc2ccccc2c1=O,-5.29%
23,CN(C)S(=O)(=O)c1ccc(C(=O)NCC(C)(C)N2CCOCC2)cc1,7.92%
24,Cc1nn(CC(=O)Nc2ccc(N(C)C)cc2)c(C)c1[N+](=O)[O-],73.9% (active)
25,Cc1nc(N)sc1N=Nc1c(C)n(C)n(-c2ccccc2)c1=O,13%

row,SMILES,inhibition
1,COc1ccc(N2C(=O)c3ccccc3NC2c2ccc(OC)c(CN3CCOCC3)c2)cc1 (centres undefined),7.79%
2,CC1=CC2=NC(=O)/C(=C/c3coc4ccccc4c3=O)C(=N)N2O1,1.38%
3,FC(F)(F)c1cccc(Nc2ncnc3ccccc23)c1,-37.6%
4,CC(C)OP(=O)(OC(C)C)C(Nc1ccccc1)c1cccc([N+](=O)[O-])c1 (centres undefined),6.5%
5,CCCCSc1nc2ccccc2[nH]1,12.9%
6,COC(=O)c1sc(=S)n(-c2ccccc2)c1N,16.2%
7,Cc1cc(C(=O)NNS(=O)(=O)c2ccccc2C(F)(F)F)nn1C(C)(C)C,-0.45%
8,O=C(Cn1nnc(N2CCCCC2)n1)c1ccc(Cl)c(Cl)c1,13.1%
9,C=CCSC(CC)(CC)C(N)=O,-9.07%
10,Nc1nc(SC23CC4CC(CC(C4)C2)C3)ns1,5.98%
11,O=[N+]([O-])c1ccc(N/N=C/c2ccccc2)cc1,1.75%
12,O=C(O)c1ccc2c(c1)C(=O)N(NC(=O)c1ccc(O)cc1)C2=O,12.9%
13,COc1ccc(NC(=O)/C(Cl)=C(/Cl)S(=O)Cc2ccc(C)cc2)cn1 (centres undefined),65.8% (active)
14,COc1ccc(-c2ccc(OC(=O)NC3CCS(=O)(=O)C3)cc2)cc1 (centres undefined),-3.15%
15,Cc1ccc(NNC(=O)c2c(F)cccc2Cl)cc1Cl,0.81%
16,CC(C)c1ccc(Nc2nnc(SCC(=O)c3nnc(-c4ccccc4)o3)s2)cc1,104% (active)
17,COc1cc(/C=C(\C#N)C(=O)Nc2ccc3ccccc3c2)c([N+](=O)[O-])cc1OC,50.2%
18,C=CCn1c(CSc2nc3ccccc3s2)nnc1SCC(=O)NCc1ccco1,51.2% (active)
19,CCOC(=O)C1C(c2ccc(OC)c(OC)c2)c2c([nH][nH]c2=O)CC1(C)O (centres undefined),-16.2%
20,COc1ccccc1-n1c(SCC(=O)O)nc2sc3c(c2c1=O)CCC3,12.5%
21,Cc1ccc(-c2n[nH]c(=S)n2/N=C/c2cc3c(cc2[N+](=O)[O-])OCO3)cc1,63.6% (active)
22,Cc1cc(C)c(C2C3=C(Nc4c2c(C)nn4-c2ccccn2)c2ccccc2C3=O)c(C)c1 (centres undefined),12.5%
23,CCOC(=O)C1CCN(C(=O)Nc2cccc(OC)c2)CC1,-13.3%
24,O=C(/C=C/c1ccccc1[N+](=O)[O-])OC1CCCCC1=O (centres undefined),5.64%
